From PubChem
Hits are enriched below; roughly 19% of the tested compounds scored in any of these assays.
BCR signal inh: qHTS Assay to Find Inhibitors of Chronic Active B-Cell Receptor Signaling; 340,000 compounds, 0.05% hits; Potency, µM (highest dose often 46.1 µM), inactives show at the highest dose activity change, negative = inhibition, hits mostly inhibitors; ABC-DLBCL IkBa-CBG/CBR reporter, luminescence ratio, 4 h; active means well fitted inhibition curve with a large enough effect in the signal ratio, with a control signal flat, not every such curve was filed as active; inconclusive means small, poorly fitted or top-dose-only effect, or effect the other way, or a change in a side signal; the % refers to the signal ratio;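 further: potency means the concentration at half of the fitted maximal effect; plate controls were basal doxycycline-induced cells for no effect and cells given 10 µM MG132 for full effect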
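Concentration-response series (up to 46 uM) were applied to TMD8 dual-reporter cells for 4 h at 37C with doxycycline. Green/red ratio, after filter-overlap correction, defined %Activity; red signal alone was normalised to basal cells and zero luminescence.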
DT40 TDP1 no CPT: qHTS for Inhibitors of human tyrosyl-DNA phosphodiesterase 1 (TDP1): qHTS in cells in absence of CPT | DT40 Tdp1-/- hTDP1 cells, no CPT, ATP luminescence, 48 h | Potency, µM (titrated, usually from 46.2 µM), without a hit: top-dose activity change, negative = growth inhibition, hits mostly inhibitors | 420,000 compounds, 15% hits; further: potency means the concentration at half of the fitted maximal effect; on the % scale 0 is the no-effect control and ±100 the full control effect; nearly all actives have a fitted effect of over 55% in size
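Cells were dispensed at 400 per well, compounds added by pin tool, plates incubated ≥48 hr at 37 °C, then CellTiter-Glo added for 30 min at room temperature before luminescence reading. Line: DT40 Tdp1-/- complemented with hTDP1; camptothecin omitted.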
SW480 rereplic: A quantitative high throughput screen for small molecules that induce DNA re-replication in SW480 colon adenocarcinoma cells | 340,000 compounds, 1.8% hits | Potency, µM (doses to about 46.1 µM), without a hit: at the top dose re-replication activation, usual class: activators | SW480 DNA re-replication, Hoechst DNA content imaging, 48 h; further: potency means the concentration at half of the fitted maximal effect; % of control where 0% means no effect; nearly all actives have a fitted effect of over 55% in size
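Cells (250 per well) received 23 nL compound or DMSO by pin tool and were kept 48 hr at 37 C, 5% CO2. Nuclei were then stained with Hoechst for 40 min and scanned for DNA content.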
MCF10A rerep: A quantitative high throughput screen for small molecules that induce DNA re-replication in MCF 10a normal breast cells; MCF 10A DNA re-replication, Hoechst nuclear intensity, 48 h; Potency, µM (top dose mostly 46.1 µM), for the others: top-dose activity, positive = re-replication, usual class: activators; 350,000 compounds, 2.9% hits; AID 624296, 2012; further: potency means the concentration at half of the fitted maximal effect; % of control where 0% means no effect; nearly all actives have a fitted effect of over 50% in size
TDP1 cell CPT: qHTS for Inhibitors of human tyrosyl-DNA phosphodiesterase 1 (TDP1): qHTS in cells in presence of CPT. chicken DT40 Tdp1-/-;hTDP1 cells + 20 nM CPT, ATP luminescence, 48 h. Potency, µM (titrated, usually from 46.2 µM), for inactives: top-dose activity change, negative = growth inhibition, actives largely listed as inhibitors. 420,000 compounds, 12% hits. AID 686979, 2013; further: potency means the concentration at half of the fitted maximal effect; on the % scale 0 is the no-effect control and ±100 the full control effect; nearly all actives have a fitted effect of over 55% in size
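Chicken DT40 Tdp1-/- cells complemented with human TDP1, 400 cells/well, exposed to compounds plus 20 nM camptothecin for at least 48 h at 37 C; viability read as ATP content by CellTiter-Glo luminescence.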
IL1B secr inh: qHTS for Inhibitors of Inflammasome Signaling: IL-1-beta AlphaLISA Primary Screen; THP-1 LPS/ATP IL-1B secretion, AlphaLISA, 16 h; active compounds read low; activity change, % at 57.5 µM; 360,000 compounds, 4.7% hits; in the data active means activity change below about -50%; inconclusive means mostly about -30% to -49%; further: on the % scale 0 is the no-effect control and ±100 the full control effect
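Secreted IL-1B measured by AlphaLISA bead assay after 16 h compound exposure of THP-1 cells; compounds (final up to 57.5 uM) added 1 h before LPS (250 ng/mL) and ATP (1.25 mM) stimulation; lower signal means less secretion.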
* marks the source's active call; other numbers are inactive results. Unless noted, the call rests on the fitted dose curve; in most records, active means well fitted curve in the direction sought with a large enough effect; inconclusive means small, poorly fitted or top-dose-only effect, or another doubt; inactive means no such curve, though single readings can be large; an effect the other way counts as inactive or inconclusive.

Cc1cc(OC(=O)c2ccccc2Br)cc(=O)n1C was read as BCR signal inh inconclusive, DT40 TDP1 no CPT inconclusive, SW480 rereplic 1.2%, MCF10A rerep inconclusive, TDP1 cell CPT 20.6µM* and IL1B secr inh -20.6.
Screening COc1ccc(-c2cc(NC(C)=O)c3ncc(-c4cccc(C(C)=O)c4)n3c2)cc1OC returned DT40 TDP1 no CPT 20.6µM*, TDP1 cell CPT 20.6µM* and IL1B secr inh inconclusive.
CC(C)C1C(=O)N(Cc2cn(CCC3OCCO3)nn2)CCS(=O)(=O)N1Cc1ccc(-c2ccccc2)cc1 (centres undefined) was read as DT40 TDP1 no CPT inconclusive, TDP1 cell CPT inconclusive and IL1B secr inh -18.1.
Screening O=C(Nc1nc(-c2ccc3c(c2)OCCO3)cs1)C1CC(=O)N(c2ccc3c(c2)OCCO3)C1 (centres undefined) returned DT40 TDP1 no CPT inconclusive and TDP1 cell CPT 11.2µM*.
O=C(c1ccc(OC2CCN(C/C=C/c3ccc(F)cc3)CC2)cc1)N1CCCC1 was read as BCR signal inh -7.3%, DT40 TDP1 no CPT inconclusive, SW480 rereplic -4.0%, MCF10A rerep 17.6%, TDP1 cell CPT 25.9µM* and IL1B secr inh -71.4*.
CCOc1ccccc1C(=O)N(Cc1cc(OC)c(OC)c(OC)c1)c1ccccn1 was read as DT40 TDP1 no CPT inconclusive and TDP1 cell CPT 18.4µM*.
`Cc1nc2ccc(NS(=O)(=O)c3ccc4c(c3)OCCO4)cc2s1` gave BCR signal inh -19.3%, DT40 TDP1 no CPT 1.46µM*, SW480 rereplic 0.2%, MCF10A rerep 3.5%, TDP1 cell CPT 1.84µM* and IL1B secr inh -9.4.
Screening CSc1ccccc1OCc1cc(C(=O)NC(C)Cc2cccc(C)n2)no1 (centres undefined) returned BCR signal inh inconclusive, DT40 TDP1 no CPT 13µM*, SW480 rereplic -0.9%, MCF10A rerep 29.7%, TDP1 cell CPT 16.4µM* and IL1B secr inh -56.7*.
For O=C1C=C(c2ccc3ccccc3c2)C[C@@H](c2ccc(Cl)cc2)C1 the results were BCR signal inh -2.1%, DT40 TDP1 no CPT inconclusive, SW480 rereplic 0.5%, MCF10A rerep 28.4%, TDP1 cell CPT inconclusive and IL1B secr inh inconclusive.
`CCCCCCC1CC(/C(C)=N\NC(N)=O)OC1=O` (centres undefined) gave BCR signal inh 0.7%, DT40 TDP1 no CPT -6.9%, SW480 rereplic -2.9%, MCF10A rerep -2.5%, TDP1 cell CPT -13.0% and IL1B secr inh -6.6.
For Cc1ccc(S(=O)(=O)NC(=NC2CCCCC2)c2ccc(Cl)cc2)cc1 the results were BCR signal inh 0.5%, DT40 TDP1 no CPT 0.4%, SW480 rereplic 2.8%, MCF10A rerep 2.9%, TDP1 cell CPT 6.2% and IL1B secr inh 0.2.
`CC(=O)N1c2ccc(S(=O)(=O)NCC3CCC(C(=O)Nc4ncccc4C)CC3)cc2CC1C` (centres undefined) gave BCR signal inh 3.7%, DT40 TDP1 no CPT -2.8%, SW480 rereplic -4.8%, MCF10A rerep 0.4%, TDP1 cell CPT inconclusive and IL1B secr inh 9.1.
COc1ccc(-c2cn[nH]c2-c2ccc(OCC(=O)NN)cc2O)cc1OC was read as BCR signal inh inconclusive, DT40 TDP1 no CPT inconclusive, SW480 rereplic -2.5%, MCF10A rerep -1.7%, TDP1 cell CPT 6.7% and IL1B secr inh 22.8.
Screening CC(=O)N/C(=C\c1ccccc1)C(=O)OCC(=O)NC(C)C12CC3CC(CC(C3)C1)C2 (centres undefined) returned BCR signal inh 16.3%, DT40 TDP1 no CPT 20.6µM*, SW480 rereplic -4.5%, MCF10A rerep 10.0%, TDP1 cell CPT 14.6µM* and IL1B secr inh inconclusive.
`COC(=O)C1=C(C)N(Cc2ccco2)C(=O)/C1=C\c1ccc([N+](=O)[O-])cc1` gave BCR signal inh 11.1%, DT40 TDP1 no CPT inconclusive, SW480 rereplic inconclusive, MCF10A rerep inconclusive, TDP1 cell CPT 16.4µM* and IL1B secr inh -102.1*.
Screening COc1ccc(CCNCC(O)COc2ccc(OC)cc2C(C)(C)C)cc1 (centres undefined) returned BCR signal inh inconclusive, DT40 TDP1 no CPT inconclusive, SW480 rereplic 23.1µM*, MCF10A rerep inconclusive, TDP1 cell CPT inconclusive and IL1B secr inh -97.0*.
`O=C(COC(=O)CCNS(=O)(=O)c1ccccc1)NC(=O)c1ccccc1` gave BCR signal inh -10.7%, DT40 TDP1 no CPT -14.1%, SW480 rereplic 0.4%, MCF10A rerep -3.6%, TDP1 cell CPT 0.4% and IL1B secr inh 15.3.
